This is a sample that favours compounds with a hit; in the whole collection about 2.4% have one here.
D2 PAM-1: positive allosteric modulators of human D2 dopamine receptor | P14416 | HEK293 T-REx D2, calcium flux, EC20 dopamine potentiation | potentiation, % at 10 µM | actives 0.34% (n = 340,000) | AID 485347;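 active = potentiation over 3 SD above the plate norm, cut at about 30% in these data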
Target sequence (P14416 whole entry, looked up): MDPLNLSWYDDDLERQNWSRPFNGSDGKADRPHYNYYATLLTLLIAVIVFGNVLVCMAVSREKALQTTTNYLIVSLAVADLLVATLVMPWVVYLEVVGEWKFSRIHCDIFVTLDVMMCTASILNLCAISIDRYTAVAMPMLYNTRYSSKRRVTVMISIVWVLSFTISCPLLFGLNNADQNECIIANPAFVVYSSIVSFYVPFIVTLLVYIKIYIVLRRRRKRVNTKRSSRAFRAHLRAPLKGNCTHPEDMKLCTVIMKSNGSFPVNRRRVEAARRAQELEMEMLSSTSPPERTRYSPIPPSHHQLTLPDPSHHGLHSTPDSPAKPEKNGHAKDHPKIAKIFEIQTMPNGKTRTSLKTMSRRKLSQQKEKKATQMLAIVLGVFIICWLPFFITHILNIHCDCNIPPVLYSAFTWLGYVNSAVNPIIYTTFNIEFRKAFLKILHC
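Tetracycline-induced Hek293 Trex D2 cells, force-coupled to calcium, loaded with no-wash calcium dye. Compound added with 180 s kinetic read for agonism, then EC20 dopamine and a further 180 s read for potentiation.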
D2 ag-1: agonists of human D2 dopamine receptor (beta-arrestin). actives 0.084% (n = 360,000). DiscoveRx PathHunter D2 beta-arrestin, luminescence, 90 min; 100% = 57 uM dopamine signal. AID 624465. activation, % (concentration not given with the values). P14416; in the data active = activation above about 40%
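DiscoveRx PathHunter D2 beta-arrestin cells (2,100/well) attached overnight, then compound-stimulated 90 min at 37 C in HBSS/10 mM HEPES/0.1% Tween-20 buffer; beta-galactosidase complementation read by luminescence after 1 h at ambient temperature. Dopamine 57 uM final (EC100) as control.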
D2 ag-2: agonists of human D2 dopamine receptor. P14416. HEK293 T-REx D2 cells, calcium flux agonist mode. activation, % at 2 µM. actives 0.53% (n = 340,000);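 active = activation over 3 SD above normal in the single-dose calcium agonist read, cut at about 30% in these data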
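Calcium-flux readout, 1 cycle/sec over 180 s following compound pin transfer, in inducible HEK293 Trex D2 cells (force-coupled); dopamine controls included. Positive calcium responses during this window marked compounds as potential agonists.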
D2 antagonist: antagonizes the human D2 dopamine receptor; P14416; HEK293 TREx D2 cells, calcium flux, dopamine EC80; inhibition, % at 10 µM; actives 2% (n = 340,000); AID 485344; in the data active = inhibition above about 30%; inactive = below that, where a call was filed
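Dopamine at EC80 is the agonist stimulus; test compounds precede it by 180 s. Calcium flux read kinetically in a force-coupled, inducible HEK293 T-REx D2 cell line.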
D2 PAM-2: potentiates the human D2 dopamine receptor allosterically; actives 0.23% (n = 360,000); P14416; DiscoveRx D2 beta-arrestin cells, luminescence, 90 min; 100% = 57 uM dopamine signal; potentiation, % (test concentration not listed); in the data active = potentiation above about 50%
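PathHunter D2 cells, attached overnight at 37 deg C, received compound in DMSO plus dopamine at EC20 (50 nM final) for 90 min at 37 deg C. Beta-arrestin recruitment was read as luminescence after 1 h with detection reagent at ambient temperature.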
Large screens that a line does not name were inactive.

COc1ccc(N2C(=NC(=O)C3CCCCC3)SC3CS(=O)(=O)CC32)c(OC)c1 (stereo not drawn)	none
CC1CCN(C(=O)CN2C(=O)C(=O)N(C)C2=O)c2ccccc2S1 (stereo not drawn)	D2 antagonist 44
C[C@H](CO)N1C[C@H](C)[C@@H](CN(C)Cc2ccc(C(=O)O)cc2)Oc2ncc(-c3ccc(C(=O)N(C)C)cc3)cc2C1=O	none (no result: D2 PAM-1, D2 ag-2, D2 antagonist)
CC[C@H](C)[C@H](NC(=O)CNC(=O)COc1cc2c(c3oc(=O)cc(C)c13)CCC(C)(C)O2)C(=O)O	none
Cc1cc(C)cc(-n2ccnc2SCC(=O)Nc2nnc(C)s2)c1	none (no result: D2 ag-1, D2 ag-2, D2 antagonist, D2 PAM-2)
Cc1ccccc1NC(=O)C1CCN(C(=O)c2ccc(F)cc2)CC1	none (no result: D2 ag-1, D2 antagonist, D2 PAM-2)
CCCOC(=O)c1cccc(NC(=O)COc2ccc([N+](=O)[O-])cc2)c1	D2 antagonist 33.3
COc1ccc(C(=S)N2CCCC2)cc1	D2 PAM-1 43
CCC1CCCCN1CCCNC(=O)CSc1nc2nc(C)c(Cc3ccccc3)c(C)n2n1 (stereo not drawn)	none
COc1ccc(N=Cc2sc(O)c3ccccc23)cc1	D2 ag-1 inconclusive, D2 PAM-2 113
Cc1cccc(Cn2c(CNS(=O)(=O)c3ccc(Cl)s3)nc3cccnc32)c1	none (no result: D2 ag-1, D2 antagonist, D2 PAM-2)
COc1ccccc1CNC(=O)c1cc(S(=O)(=O)N2CCCC2)cn1C	D2 antagonist 37
COc1ccc(N2CCN(S(=O)(=O)c3ccc(CC(C)C)cc3)CC2)cc1	none (no result: D2 ag-1, D2 ag-2, D2 antagonist, D2 PAM-2)
CCc1cc(=O)[nH]c(SCc2nc(-c3cccc(Cl)c3)no2)n1	none (no result: D2 ag-1, D2 ag-2, D2 antagonist, D2 PAM-2)
COc1ccc(-n2c(SCC(=O)Nc3cc(C)on3)nc3c(c2=O)SCC3)cc1	none
Cc1ccc(-c2nc3ncccn3c2Nc2ccc3c(c2)OCO3)o1	D2 PAM-2 63
COc1cccc(C2NC(=O)NC(C)=C2C(=O)Nc2ccc(C)cc2)c1OC (stereo not drawn)	D2 antagonist 31
COc1ccc(-c2cc3ccccc3oc2=O)cc1NC(=O)c1ccc([N+](=O)[O-])o1	D2 PAM-2 101
CCOc1ccc(NC(=O)C2CCC(CNS(=O)(=O)c3ccc(Br)s3)CC2)cc1 (stereo not drawn)	none (no result: D2 ag-1, D2 antagonist, D2 PAM-2)
COc1cccc(-n2c([S-])c(C(=O)Nc3ccc(C(F)(F)F)cc3)[n+]3ccccc23)c1	D2 antagonist 35.1 (no result: D2 ag-1, D2 PAM-2)
O=C(COc1ccccc1F)Nc1ccc(OCc2cc(=O)n3ccccc3n2)cc1	none (no result: D2 ag-1, D2 antagonist, D2 PAM-2)
CSc1ccc(C2Nc3cccc4cccc(c34)N2)cc1	D2 ag-1 54, D2 PAM-2 58
CCOC(=O)CC1C(=O)NCCN1c1nc2ccc(C)cn2c(=O)c1/C=C1\SC(=S)N(C(C)CC)C1=O (stereo not drawn)	D2 ag-2 72.7, D2 antagonist 31.8 (no result: D2 ag-1, D2 PAM-2)
Cc1cccc(N(C)S(=O)(=O)c2ccc3c(c2)C(C)(C)C(=O)N3C)c1	D2 antagonist 41
COc1ccc(C(C)=O)cc1COC(=O)C1CC(=O)N(Cc2ccccc2)C1 (stereo not drawn)	D2 PAM-2 53.8
CCOC(=O)CC1C(=O)NCCN1c1nc2ccc(C)cn2c(=O)c1/C=C1\SC(=S)N(CC(C)C)C1=O (stereo not drawn)	D2 ag-2 104.2
OC(C#CCCN1CCCCC1)(c1ccccc1)c1ccccc1	D2 antagonist 33
CCc1ccc(N2CC(C(=O)Nc3nc4ccc(S(C)(=O)=O)cc4s3)CC2=O)cc1 (stereo not drawn)	D2 antagonist 37
CC1CN(S(=O)(=O)c2cccc(C(=O)N3CCC(C(N)=O)CC3)c2)CC(C)O1 (stereo not drawn)	none (no result: D2 PAM-1, D2 ag-2, D2 antagonist)
CC(=O)n1c2ccccc2c2nc(NC(C)C)sc21	D2 PAM-2 66.8
COc1ccc(C2CC(C(F)(F)F)n3nc(C(=O)N(C)Cc4cn(C)nc4C)c(Cl)c3N2)cc1 (stereo not drawn)	D2 PAM-1 34
O=C(Nc1nnc(S(=O)(=O)N2CCCCCC2)s1)c1ccccc1Cl	none (no result: D2 antagonist)
CCC(CC)c1nnc(NC(=O)CS(=O)(=O)Cc2ccccc2)s1	none (no result: D2 PAM-1, D2 ag-2, D2 antagonist)
OCC[C@H]1C[C@@H](O)[C@H](O)[C@@]2(Cc3ccccc3O2)O1	none
COc1ccc(OCc2cc(C(=O)N3CCOCC3)no2)c(Cl)c1	none
COc1ccc2ccccc2c1CN1CCN(C)CC1	D2 antagonist 39.8
COc1ccc(/C(N)=N/OC(=O)c2ccc(C)c([N+](=O)[O-])c2)cc1OC	none
COc1cc(C)c(S(=O)(=O)NCc2ccc3c(c2)OCO3)cc1C	D2 antagonist 32
C=CCN(c1ccccc1)S(=O)(=O)c1cccc(C(=O)N(CC)CC(=O)Nc2c(F)cccc2F)c1	none
CC1CCC(NC(=O)CN2CCC(n3nnc4cc(F)ccc43)CC2)CC1 (stereo not drawn)	D2 antagonist 41
COc1ccc(Cl)cc1Nc1nc(C)cc(=O)[nH]1	D2 antagonist 74.4
CCOc1ccccc1NC(=O)CCNS(=O)(=O)c1cccc2nonc12	none
CS(=O)(=O)c1ccccc1-c1nnc(-c2ccc(Cl)cc2)o1	none
CC(=O)C1=C(C)OC(N)=C(C#N)C1c1cc2cc(C)c(C)cc2nc1Cl (stereo not drawn)	D2 antagonist 31
COc1cc(N)c(Cl)cc1C(=O)N[C@@H]1CCN(CCCOc2ccc(F)cc2)C[C@@H]1OC	D2 antagonist 76.6 (no result: D2 ag-1, D2 PAM-2)
Cc1ccc2sc(NC(=O)C3CC3)nc2c1C	D2 PAM-1 36
C=CCOc1ccc(/C=C/C(=O)OCC(=O)NCC2CCCCC2)cc1	none
CCc1cccc(C)c1NC(=O)CSc1nnc(C)o1	D2 PAM-1 37.3
COc1ccc(CCNC(=O)c2cc3c(-c4ccc(OC)c(OC)c4)nn(C)c3s2)cc1OC	none (no result: D2 ag-1, D2 antagonist, D2 PAM-2)
CCCOc1ccc(C2c3c(oc4ccccc4c3=O)C(=O)N2CCCN2CCOCC2)cc1 (stereo not drawn)	D2 antagonist 36.0
O=[N+]([O-])c1ccccc1OCCCN1CCc2ccccc2C1	D2 antagonist 74.8
Oc1ccc(C(=S)N2CCCCCC2)cc1	D2 antagonist 37
COCCn1nnnc1CN1CCC(Cc2ccccc2)CC1	D2 PAM-1 38.4
CN1CCN(Cc2cc(=O)oc3ccc(Cl)cc23)CC1	D2 antagonist 45
O=C(Cc1ccccc1[N+](=O)[O-])NCCc1ccc(F)cc1	none
CCN(CC)CCOC(=O)c1ccc(NC(=O)CCCN2C(=O)/C(=C\c3cccs3)SC2=S)cc1	D2 antagonist 67.7
CCCN(CCC)C(=O)Cc1ccc(F)cc1	none
COc1ccc(C)cc1NC(=O)CNC(c1ccccc1)c1ccc(C)cc1 (stereo not drawn)	none
Cc1ccc(NC(=O)c2cc([N+](=O)[O-])ccc2NCc2cccnc2)cc1	D2 antagonist 33

Compound activity deposited in PubChem BioAssay by National Center for Advancing Translational Sciences (NCATS).
